# From PubChem
# Only some compounds are listed: those with a hit (about 2.4% of all), similar ones and a draw of the others.
# Pol iota inh: blocks human DNA polymerase iota activity; Pol iota fluorescent replication assay, 10 min; Potency, µM (highest dose often 115 µM), without a hit: top-dose activity, negative = inhibition, actives largely listed as inhibitors; hit rate 1% among 390,000; further: potency means the concentration at half of the fitted maximal effect
#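 Pol iota at 10 nM preincubated 15 min with compounds at room temperature; reaction started with fluorescent substrate, 50 nM final. Fluorescence read kinetically at 0 and 10 min; buffer-only wells as negative control.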
# POLB inh: inhibitors of human DNA polymerase beta; Pol beta primer extension/strand displacement, fluorescence kinetic; Potency, µM (doses to about 114 µM), for inactives: at the top dose activity change, negative = inhibition, actives largely listed as inhibitors; hit rate 1.3% among 340,000; AID 485314; further: potency means the concentration at half of the fitted maximal effect; on the % scale 0 is the no-effect control and ±100 the full control effect
#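 Pol beta (10 nM) was preincubated with compound for 15 min at room temperature. The reaction was then started with 50 nM substrate and read immediately and after a further 10 min at room temperature.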
# WRN helicase inh-1: WRN helicase (human) inhibition. Q14191. WRN helicase unwinding, fluorescent forked duplex, kinetic. Potency, µM (titrated, usually from 114 µM), for the others: at the top dose activity change, negative = inhibition, actives largely listed as inhibitors. hit rate 0.46% among 360,000; further: potency means the concentration at half of the fitted maximal effect; on the % scale 0 is the no-effect control and ±100 the full control effect; nearly all actives have a fitted effect of over 55% in size
#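 Primary qHTS, 1536-well format. 20 nM WRN + compound, 15 min RT; start with 100 nM forked fluorophore/quencher duplex, 2 mM ATP (final); kinetic read ex 525/em 598 nm.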
# Pol kappa inh-1: inhibitors of human DNA polymerase kappa; Q9UBT6; purified Pol kappa, fluorescent DNA synthesis assay, 10 min; Potency, µM (doses to about 107 µM), for inactives: top-dose activity, negative = inhibition, hits mostly inhibitors; hit rate 0.53% among 400,000; further: potency means the concentration at half of the fitted maximal effect; on the % scale 0 is the no-effect control and ±100 the full control effect
#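 Inhibition of 10 nM Pol kappa is measured by a fluorescent read-out at 0 and 10 min following addition of 50 nM substrate (final), with a 15-min room-temperature compound preincubation.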
# FEN1 inh-1: blocks human flap endonuclease 1; hit rate 0.35% among 390,000; Recombinant FEN1 flap cleavage, fluorescence, 15 min; Potency, µM (highest dose often 114 µM), for the others: at the top dose activity change, negative = inhibition, most hits filed as inhibitors; AID 588795; further: potency means the concentration at half of the fitted maximal effect; on the % scale 0 is the no-effect control and ±100 the full control effect; nearly all actives have a fitted effect of over 65% in size
#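 FEN1 at 10 nM, compound pretreatment for 15 min (room temperature), 50 nM final substrate to initiate; endpoint reads at 0 and 15 min; DMSO-only plates used as vehicle background.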
# Pol eta inh-1: DNA polymerase eta (human) inhibition | Q9Y253 | recombinant Pol eta, fluorescent DNA replication assay | Potency, µM (titrated, usually from 114 µM), without a hit: at the top dose activity change, negative = inhibition, actives largely listed as inhibitors | hit rate 1.2% among 390,000; further: potency means the concentration at half of the fitted maximal effect; on the % scale 0 is the no-effect control and ±100 the full control effect
# Target sequence (Q9Y253 whole entry, looked up): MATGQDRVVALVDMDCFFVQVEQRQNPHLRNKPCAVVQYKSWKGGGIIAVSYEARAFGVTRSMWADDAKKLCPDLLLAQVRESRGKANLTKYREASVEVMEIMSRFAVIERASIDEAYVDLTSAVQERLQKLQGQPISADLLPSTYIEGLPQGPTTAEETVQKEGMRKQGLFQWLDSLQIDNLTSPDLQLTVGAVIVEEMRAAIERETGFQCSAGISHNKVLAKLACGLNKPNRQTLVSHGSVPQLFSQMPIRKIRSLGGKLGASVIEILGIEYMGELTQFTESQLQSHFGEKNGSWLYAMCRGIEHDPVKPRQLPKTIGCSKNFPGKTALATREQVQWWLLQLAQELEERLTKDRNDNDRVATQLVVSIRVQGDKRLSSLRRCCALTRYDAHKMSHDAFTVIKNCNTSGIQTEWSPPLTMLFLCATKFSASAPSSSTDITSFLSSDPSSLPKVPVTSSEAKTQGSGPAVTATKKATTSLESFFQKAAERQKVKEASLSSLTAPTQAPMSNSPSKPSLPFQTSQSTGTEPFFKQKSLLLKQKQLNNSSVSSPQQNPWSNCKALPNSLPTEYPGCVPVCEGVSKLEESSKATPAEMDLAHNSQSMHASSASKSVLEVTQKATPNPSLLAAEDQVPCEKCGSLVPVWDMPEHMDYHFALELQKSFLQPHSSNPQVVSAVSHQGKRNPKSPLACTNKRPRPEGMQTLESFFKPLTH
#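 Pol eta (10 nM) was preincubated with compounds for 15 min at room temperature, after which fluorescent replication substrate (50 nM final) was added to start the reaction. Fluorescence was read kinetically at 0 and 10 min.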
# TbPGK inh: TbPGK inhibition, hit validation; shares compounds with Pol kappa inh-1; TbPGK coupled GAPDH assay, Kinase-Glo luminescence; Potency, µM (top dose mostly 57.5 µM), for the others: top-dose activity change, negative = inhibition, usual class: inhibitors; hit rate 79% among 500; AID 686980; further: potency means the concentration at half of the fitted maximal effect; on the % scale 0 is the no-effect control and ±100 the full control effect; nearly all actives have a fitted effect of over 65% in size
# Pol iota confirm: Human Pol iota inhibitor confirmatory assay; hit rate 77% among 1,500; shares compounds with Pol kappa inh-1; AID 720496; Potency, µM, usual class: inhibitors; Pol iota primer extension, TAMRA/BHQ fluorescence; further: potency means the concentration at half of the fitted maximal effect
# GALK inh confirm: confirmation of human galactokinase (GALK) inhibitors; shares compounds with Pol eta inh-1; purified GALK, Kinase-Glo ATP depletion luminescence; Potency, µM (series often up to 115 µM), for the others: at the top dose activity, negative = inhibition, hits mostly inhibitors; hit rate 70% among 150
# Redox cycling: redox cycling activity in phenol red-HRP assay. shares compounds with Pol eta inh-1. Phenol red-HRP H2O2 redox cycling, absorbance 600 nm. Potency, µM (titrated, usually from 115 µM), inactives show at the top dose activity change, negative = H2O2 signal, actives largely listed as inhibitors. hit rate 40% among 150
# HEK293 tox: counter-screen for GALK inhibitors: HEK293 cell cytotoxicity. hit rate 10% among 170. Potency, µM (top dose mostly 46.1 µM), for inactives: top-dose activity change, negative = cytotoxicity, usual class: inhibitors. shares compounds with Pol eta inh-1. HEK-293 viability, ATP luminescence (CellTiter-Glo), 24/48 h. AID 2547; further: potency means the concentration at half of the fitted maximal effect; on the % scale 0 is the no-effect control and ±100 the full control effect
# Pol kappa inh-2: Pol kappa (human) inhibition, cherry-pick confirmation; shares compounds with Pol eta inh-1; purified Pol-kappa, fluorescent strand-displacement substrate; Potency, µM, actives largely listed as inhibitors; hit rate 76% among 920; further: potency means the concentration at half of the fitted maximal effect
# Pol eta inh-2: Pol eta (human) inhibition, cherry-pick confirmation; shares compounds with Pol eta inh-1; Pol eta primer extension, TAMRA/BHQ fluorescence, 10 min; Potency, µM, usual class: inhibitors; hit rate 64% among 2,600; AID 720502; further: potency means the concentration at half of the fitted maximal effect
# FEN1 inh-2: FEN1 inhibition, cherry-pick retest; shares compounds with FEN1 inh-1; FEN1 flap cleavage, TAMRA/BHQ2 fluorogenic DNA substrate; Potency, µM, actives largely listed as inhibitors; hit rate 79% among 880; further: potency means the concentration at half of the fitted maximal effect; nearly all actives have a fitted effect of over 60% in size
# WRN helicase inh-2: WRN helicase inhibition, cherry-pick retest; Potency, µM (doses to about 57.1 µM), for the others: at the highest dose activity, negative = inhibition, hits mostly inhibitors; WRN helicase DNA unwinding, fluorescence kinetic; hit rate 63% among 610; AID 720497; shares compounds with WRN helicase inh-1; further: potency means the concentration at half of the fitted maximal effect; nearly all actives have a fitted effect of over 65% in size
# TO displacement: counter-screen for WRN helicase inhibitors: DNA binding. shares compounds with WRN helicase inh-1. thiazole orange DNA binding displacement, fluorescence. Potency, µM (titrated, usually from 57.1 µM), for inactives: at the highest dose activity change, negative = inhibition, most hits filed as inhibitors. hit rate 10% among 610. AID 720499;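 further: drop in dye fluorescence marks compound binding to DNA; potency means the concentration at half of the fitted maximal effect; on the % scale 0 is the no-effect control and ±100 the full control effect; nearly all actives have a fitted effect of over 60% in size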
# BLM counter: BLM helicase inhibition, WRN selectivity check | hit rate 60% among 610 | Potency, µM (titrated, usually from 57.1 µM), inactives show at the top dose activity change, negative = inhibition, most hits filed as inhibitors | Recombinant BLM helicase DNA unwinding, red fluorescence | shares compounds with WRN helicase inh-1; further: potency means the concentration at half of the fitted maximal effect; nearly all actives have a fitted effect of over 60% in size
# Starred values were filed as active, the others as inactive; u = inconclusive; x = no result given; ! = not confirmed by another sample; [ ] = another dose, or the depositor's remark. The call rests on the fitted dose curve; in most records, active means well fitted curve in the direction sought with a large enough effect; inconclusive means small, poorly fitted or top-dose-only effect, or another doubt; inactive means no such curve, though single readings can be large; an effect the other way counts as inactive or inconclusive.
SMILES,Pol iota inh,POLB inh,WRN helicase inh-1,Pol kappa inh-1,FEN1 inh-1,Pol eta inh-1,Pol iota confirm,Pol eta inh-2,WRN helicase inh-2,TO displacement,BLM counter,others
O=C(CSc1nnc(SCc2cccc3ccccc23)s1)N/N=C/c1c[nH]c2ccccc12,6.8%,4.7%,-9.6%,1.3%,8.6%,-18.5%,x,x,x,x,x,
Cc1cc(C)c2c(=O)n3c(nc2c1)C(Cc1ccccc1)NC(=O)c1cccnc1-3 (configuration not stated),x,x,-0.4%,x,x,-13.5%,x,x,x,x,x,
COc1c(O)cc2c(c1O)C1OC(CO)C(O)C(O)C1OC2=O (configuration not stated),17.6%,x,0.9%,-1.4%,-3.8%,-15.7%,x,x,x,x,x,
Cc1ccc(CNC(=O)CCS(=O)(=O)c2ccc(Br)cc2)cc1,15.8µM*,7.94µM*,25.1µM*,22.4µM*,-4.0%,10µM*,37.7*,26.9*,3.83µM*,5.41µM*,2.15µM*,TbPGK inh=6.51µM*
COc1ccc(OC)c(Nc2nc(NCCO)c3ccccc3n2)c1,19.7%,u,-26.8%[57.1 µM],-11.9%,u,u,x,x,x,x,x,FEN1 inh-2=u
N#Cc1c(-c2ccccc2)nc(SCC(=O)NC2CCCCC2)[nH]c1=O,-15.0%,38.0%,3.9%,1.2%,-13.7%,9.1%,x,x,x,x,x,
O=c1c2ccccc2c(/C=N/NS(=O)(=O)c2ccccc2)c(O)n1-c1ccccn1,u,33.1%,u,-22.5%,-4.0%,5.9%,x,x,x,x,x,FEN1 inh-2=u
Cc1ccc(NC(=O)CN2C(=O)S/C(=C/c3ccc(-c4cc(C(=O)O)ccc4C)o3)C2=O)cc1C,22.4µM*,7.08µM*,22.4µM*,79.4µM*,35.5µM*,20µM*,x,x,7.64µM*,192.7%,5.41µM*,TbPGK inh=7.3µM*
COc1ccc2[nH]c3c(=O)n(CCCCC(=O)NCCN4CCCC4)c(=S)[nH]c3c2c1,u,-24.3%,u,u,u,-18.4%,x,x,x,x,x,FEN1 inh-2=u
O=C(Nc1ccc(Cl)c([N+](=O)[O-])c1)c1ccc2c(c1)OCCO2,128.9%,15.1%,-2.7%,-4.2%,3.7%,-21.2%,x,x,x,x,x,
Oc1ccc(C[C@H]2CNCCN2CCc2cccc3ccccc23)cc1,u,x,3.6%,-13.9%,-18.7%,-10.3%,x,x,x,x,x,TbPGK inh=u
CC1=NN(c2ccccc2)C(=O)C1/C=C1\NC(=S)NC1=O (configuration not stated),u,-4.7%,28.2µM*,25.1µM*,79.4µM*,3.16µM*,47.4*,23.9*,8.57µM*,-23.1%,17.1µM*,Pol kappa inh-2=7.52*
O=C(O)CC(CCc1ccccc1)OC1OC(CO)C(O)C(O)C1O (configuration not stated),1.78µM*,0.708µM*,u,2µM*,7.94µM*,0.794µM*,2.67*,10.7*,1.71µM*,-27.9%,1.52µM*,TbPGK inh=u;GALK inh confirm=53µM*;Redox cycling=-3.9%;HEK293 tox=9.4%;FEN1 inh-2=26.9*
O=C(/C=C/Nc1ccccc1Br)c1ccccn1,1.7%,5.0%,-3.6%,-5.0%,-0.7%,-14.7%,x,x,x,x,x,TbPGK inh=u
N#C/C(=C\c1ccc(-c2cc(Cl)ccc2Cl)o1)C(=O)Nc1ccccc1C(=O)O,u,u,x,u,u,39.8µM*,75.2*,u,17.1µM*,10.8µM*,3.04µM*,Pol kappa inh-2=10.6*
COc1cccc2c1C(=O)c1c(O)c3c(c(O)c1C2=O)C[C@@](O)(C(=O)CO)C[C@@H]3OC1CC(N)C(O)C(C)O1 (some centres not stated),35.5µM*,x,2.99µM*,10.6µM*!,6.31µM*,5.01µM*,16.8*,60.1*,17.1µM*,96.3%,27.1µM*,Pol kappa inh-2=9.47*;FEN1 inh-2=33.8*
Cc1c(NC(=O)C(C)OC(=O)c2cccnc2)c(=O)n(-c2ccccc2)n1C (configuration not stated),58.8%,6.0%,-0.4%,-6.2%,-7.4%,-5.7%,x,x,x,x,x,
CC1=C(C(=O)N2CCN(c3ccccc3)CC2)C2(CCCCC2)OC1=O,-5.6%,20.3%,x,-9.6%,10.1%,x,x,x,x,x,x,
COc1cccc2c1C(=O)c1c(O)c3c(c(O)c1C2=O)CC(O)(C(C)=O)CC3OC1CC(N(C)C)C(O)C(C)O1 (configuration not stated),22.4µM*,x,17.8µM*,u,31.6µM*,11.2µM*,10.6*,19*,24.1µM*,240.2%,24.1µM*,Pol kappa inh-2=23.8*;FEN1 inh-2=37.9*
